Among the data in PubChem BioAssay (Tox21) are outcome values, retold here.

Inconclusive results are not listed. Activity calls are given as the source filed them. The call rests on the fitted dose curve.

The experiment is described as follows: qHTS assay to identify small molecule agonists of the NFkB signaling pathway - cell viability counter screen (AID 1159515). Further: nearly all actives have a fitted effect of over 55% in size. To be noted: NFkB-bla ME-180 viability, CellTiter-Glo luminescence, 5 h; series mostly up to 61 µM. From the text:
National Center for Advancing Translational Sciences [NCATS]
NIH Chemical Genomics Center [NCGC]
U.S. Environmental Protection Agency [EPA]
National Institutes of Environmental Health Sciences [NIEHS]
National Toxicology Program [NTP]
U.S. Food and Drug Administration [FDA]
Transcription factors and their stimulated target gene expression play pivotal roles across many cellular processes including responses to environmental stimuli. Proper regulation of associated pathways is critical to maintain cell health and function. Constitutive activation of transcription factor pathways has been implicated in tumors as it may block cellular functions such as apoptosis and lead to invasion and metastasis. One important transcription factor that stimulates gene expression in response to cytokines, UV radiation, and other stimuli is nuclear factor-kappa B (NFkB). To measure activation of the NFkB pathway, the CellSensor NFkB-bla ME-180 cell line (Life Technologies, Carlsbad, CA) that stably expresses beta-lactamase reporter gene under the regulation of a NF-kB response element was used. This assay allows measurement of the NFkB pathway activity induced by compounds in a ME-180 cell line. This system quantitates NF-kB activity using a FRET-based assay system where beta-lactamase expression disrupts FRET, allowing for fluorescent measurement of activity. This cell line has been used to screen the Tox21 10K compound library and to identify compounds that induce the NFkB pathway activity. The cytotoxicity of the Tox21 compound library against the NFkB-bla ME-180 cell line was tested in parallel by measuring cell viability using the CellTiter-Glo assay in the same wells.
Tox21 Assay Protocol Summary:
NFkB-bla ME-180 cells were dispensed at 2,000 cells/6 uL of assay medium per well into black wall/clear-bottom 1536-well plates using a Multidrop Combi (ThermoFisher Scientific, Waltham, MA) dispenser. After the assay plates were incubated at 37 C and 5% CO2 for an overnight, 23 nL of compounds dissolved in DMSO, positive controls or DMSO only was transferred to the assay plate by a Pintool station (Kalypsys, San Diego, CA). The assay plates were incubated at 37 C and 5% CO2 for 5 hr. One uL of LiveBLAzer B/G FRET substrate (Life Technologies) was added using a Flying Reagent Dispenser (Aurora Discovery, San Diego, CA) and the plates were incubated at room temperature for 1.5 hr. Fluorescence intensity (405 nm excitation, 460 nm and 530 nm emissions) was measured using an Envision plate reader (PerkinElmer, Shelton, CT). For cytotoxicity, 3 ul/well of CellTiter-Glo reagent was added into the assay plates using an FRD. After 30 min incubation at room temperature, the luminescence intensity was measured using a ViewLux plate reader (PerkinElmer).
For orientation: Quantitative high-throughput screening tests each substance at several concentrations.
As for `O=C(OCCOCCOC(=O)c1ccccc1)c1ccccc1`, the compound was classed as inactive. As for `CC(=O)OCC(=O)[C@@]12N=C(C)O[C@@H]1C[C@H]1[C@@H]3CCC4=CC(=O)C=C[C@]4(C)[C@H]3[C@@H](O)C[C@@]12C`, the outcome was inactive. For `CC(=O)c1ccccc1` the value was “inactive”; for `O=C(O)c1cc(=O)c2c(OCC(O)COc3cccc4oc(C(=O)O)cc(=O)c34)cccc2o1`, “inactive”.

Turning to `COc1ccc(Nc2ccccc2)c(C)c1`, the call was inactive. In the case of `OCCOCCN1CCN(C2=Nc3ccccc3Sc3ccccc32)CC1`, the outcome was inactive.

As for `CC(=O)Nc1cccc(O)c1`, the result was inactive. As for `OCc1cccnc1`, the outcome was inactive. Regarding `C/C=C1/CC2C=CC1C2` (stereo not given), the result was inactive. With `C#CCN(C)Cc1ccccc1`, the outcome was inactive. For `COCCCOc1ccnc(CS(=O)c2nc3ccccc3[nH]2)c1C` (stereo not given) the value was “inactive”; for `CC(C)(C)[C@@H](O)[C@@H](Cc1ccc(Cl)cc1)n1cncn1`, “inactive”. As for `C#C[C@]1(O)CC[C@H]2[C@@H]3CCC4=CC(=O)CC[C@@H]4[C@H]3CC[C@@]21C`, the entry is “inactive”; as for `Cc1cnc(C(=O)NCCc2ccc(S(=O)(=O)NC(=O)NC3CCCCC3)cc2)cn1`, “inactive”; as for `C=C(C)C(=O)Nc1ccc(Cl)c(Cl)c1`, “inactive”.

Take `CCCCCCCCCCCCS`: the compound was called inactive. As for `C=CCNC(N)=S`, the entry is “inactive”; as for `ON=C1CCCCC1`, “inactive”. As for `O=c1[nH]c(=O)n([C@H]2CCCO2)cc1F`, the entry is “inactive”; as for `CCCCC(CC)COC(=O)CCCCC(=O)OCC(CC)CCCC` (stereo not given), “inactive”; as for `O=C(O)CCCCCCCCCCC(=O)O`, “inactive”. For `CC(C)c1ccc(S(=O)(=O)O)cc1` the value was “inactive”.

Consider `Oc1cccc2ccccc12`, for which the outcome was inactive.

In the case of `OCCOCCOCCO`, the call was inactive. With `C[Si](O[Si](C)(C)C)O[Si](C)(C)C`, the result was inactive. Regarding `CC(c1cc2ccccc2s1)N(O)C(N)=O` (stereo not given), the compound was classed as inactive. For `CC1CCC2CC1C2(C)C` (stereo not given) the value was “inactive”. As for `O=C(O)c1ccc(C(=O)O)cc1`, the entry is “inactive”.

For the compound `FC(F)(F)c1ccc(Cl)c(Cl)c1`, the result was inactive. As for `Cc1cccnc1`, the entry is “inactive”.

`c1c[nH]cn1`: the compound was called inactive. For `CC1=CCC2CC1C2(C)C` (stereo not given) the value was “inactive”; for `CCCCOC(=O)COc1ccc(Cl)cc1Cl`, “inactive”; for `c1ccc(OCCOc2ccccc2)cc1`, “inactive”. `CCCCCC/C(C=O)=C\c1ccccc1`: the call was inactive. For `CN(C)CCOCCN(C)C` the value was “inactive”; for `CC1CCC(C(C)C)C(O)C1` (stereo not given), “inactive”.

Regarding `CCCSc1ccc2nc(NC(=O)OC)[nH]c2c1`, the compound was called inactive. As for `CCCCCCCCCCCCOCCO`, the entry is “inactive”; as for `CCOC(=O)NNc1nncc2ccccc12`, “inactive”.
